Bioassay records deposited in PubChem by National Center for Advancing Translational Sciences (NCATS).
Pf growth 48h: inhibits P. falciparum growth in the first generation, 48 h; 310,000 compounds, 5.9% hits; P. falciparum luciferase growth in erythrocytes, 48 h; Potency, µM (series often up to 28.7 µM), usual class: inhibitors
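Luciferase-expressing parasites in RBCs, 2% Hct / 0.1% parasitemia final; RPMI 1640 + 0.5% Albumax; 37 C, 5% CO2, one generation; luminescence read-out, lower signal = inhibition.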
SARS PLpro yeast: blocks SARS-CoV papain-like protease in a yeast assay | S. cerevisiae expressing SARS-CoV PLpro, growth rescue | Potency, µM (titrated, usually from 32.9 µM), actives largely listed as activators | 330,000 compounds, 0.19% hits; calls by dose curve; further: nearly all actives have a fitted effect of over 55% in size
Shiga toxin inh: Shiga toxin inhibition | 290,000 compounds, 9.2% hits | Vero cells, Shiga toxin protein synthesis inhibition reporter | AID 2315 | inhibition, % at 38.7 µM; in the data active means inhibition mostly above about 28%, no sharp cut-off; inactive means mostly below about 43%
Pf growth 96h: P. falciparum growth inhibition at 96 hour, primary screen for plastid delayed-death inhibitors | Potency, µM (doses to about 28.7 µM), usual class: inhibitors | P. falciparum luciferase reporter growth, 96 h | 320,000 compounds, 6.9% hits
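Compounds incubated with erythrocytes infected by luciferase-expressing P. falciparum (2% hematocrit, 0.05% parasitemia final) for 96 hours, 37 C in 5% CO2. Growth inhibition scored as decreased luciferase luminescence.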
CHX counter: counter-screen for Shiga toxin inhibitors: cycloheximide protein synthesis inhibition | cell reporter, cycloheximide protein synthesis inhibition counterscreen | max response, % | 300,000 compounds, 12% hits; in the data active means max response mostly above about 13%, no sharp cut-off; inactive means mostly below about 14%; further: read at 38.3 µM for the half of the compounds with a filed dose
AMA1-RON2 inh: inhibitors of Plasmodium falciparum AMA1-RON2 interaction; AlphaScreen AMA1-biotinylated RON2 peptide binding; Potency, µM (doses to about 58.2 µM), hits mostly inhibitors; 360,000 compounds, 0.2% hits; AID 720542; further: nearly all actives have a fitted effect of over 45% in size
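AMA1 (3D7) with his tag at 25 nM final met compounds first, then biotinylated RON2 peptide at 25 nM; detection used donor plus acceptor beads, 10 µg/mL apiece, read by AlphaScreen after 30 min at room temperature.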
Large screens that a line does not name were inactive. An excerpt weighted towards active compounds, which were near 19% of everything screened. Unless noted, the call rests on the fitted dose curve; in most records, active means well fitted curve in the direction sought with a large enough effect; inconclusive means small, poorly fitted or top-dose-only effect, or another doubt; inactive means no such curve, though single readings can be large; an effect the other way counts as inactive or inconclusive.

Cc1ccsc1/C=N/NC(=O)c1cccc(S(=O)(=O)Nc2ccccc2Cl)c1	none
CC(=O)N1CCN(c2ccc(NCc3cccs3)cc2)CC1	none (no result: Pf growth 96h)
Clc1ccccc1-c1nc(-c2ccc(Br)o2)no1	Shiga toxin inh 129, Pf growth 96h inconclusive, CHX counter 37
COCCCNC(=O)C1CCN(c2nc(C)cc(C)n2)CC1	Pf growth 96h 5.22µM
CCOC(=O)CN(C(=O)Cn1nnc(-c2ccc(OC)cc2)n1)C(C(=O)NC1CCCC1)c1ccc(F)cc1 (stereo not given)	Pf growth 48h 13.1µM, Pf growth 96h 14.7µM
CCCSc1ccc([C@@H]2[C@H]3C(=O)N(CC)C(=O)[C@H]3[C@]3(C(=O)OC)CCCCN23)cc1	Pf growth 48h 13µM, Pf growth 96h 7.4µM (no result: Shiga toxin inh, CHX counter)
CC(NCCC1(Cc2ccccc2Cl)CCOC(C)(C)C1)c1cccs1 (stereo not given)	Pf growth 48h inconclusive, Pf growth 96h 11.7µM
CNC(=O)CSc1nnc(-c2ccco2)n1-c1cccc(C)c1	SARS PLpro yeast inconclusive
COC(=O)[C@@H]1CCCN1Cc1c(C(=O)N2CCCCC2)nc2c(C)cccn12	Pf growth 96h 8.3µM
CCOC(=O)N/N=C(\C)c1ccccc1OC(F)F	Pf growth 48h inconclusive, Pf growth 96h 9.3µM
Cc1cc(NS(=O)(=O)c2ccc(NC(=O)Cc3ccc(Cl)c(Cl)c3)cc2)no1	Pf growth 48h inconclusive (no result: Shiga toxin inh, CHX counter)
O=C1COc2ccc(C(=O)COC(=O)CCCOc3ccccc3)cc2N1	none (no result: Pf growth 48h, SARS PLpro yeast, Shiga toxin inh, Pf growth 96h, CHX counter)
Cc1ccc(C)c(N(CC(=O)NCc2ccco2)C(=O)CCC(=O)Nc2nccs2)c1	Pf growth 96h inconclusive
COC(=O)N/N=C(\C)c1ccc(C)c([N+](=O)[O-])c1	Shiga toxin inh 17, CHX counter 19
CC1(C)CC(NC(=S)NCc2ccc3c(c2)OCO3)CC(C)(C)N1	Pf growth 48h inconclusive (no result: AMA1-RON2 inh)
O=C(Nc1cccnc1)C1COc2ccccc2O1 (stereo not given)	none
COc1cccc(/C=N/NC(=O)c2cc(-c3cccn3C)n[nH]2)c1	Pf growth 48h inconclusive, Pf growth 96h 11.7µM
CCOc1ccc(CN(C(=O)c2cc(=O)c3cc(C)cc(C)c3o2)C2CCS(=O)(=O)C2)cc1 (stereo not given)	Pf growth 48h 3.7µM
Cc1nn(-c2ccccc2)c(C)c1/C=C1\C(=O)N(C)C(=S)N1C	Pf growth 48h inconclusive
COc1cccc(NC(=O)c2cccc(N3C(=O)C4C5C=CC(C5)C4C3=O)c2)c1 (stereo not given)	Pf growth 48h inconclusive, Pf growth 96h inconclusive
CCC(=O)Nc1ccc(NC(=O)C23CC4CC(CC(C4)C2)C3)cn1	Pf growth 96h inconclusive
COC(=O)C1C(=O)C=C(Nc2ccc(F)cc2F)CC1c1ccccc1 (stereo not given)	CHX counter 20.9
Cc1ccc2cc3c(N)[nH]nc3nc2c1	CHX counter 21
Cc1nn(C)c(Oc2ccccc2)c1CCNS(=O)(=O)c1ccc(Cl)cc1	Pf growth 48h inconclusive, Pf growth 96h inconclusive
O=C(Nc1ncn[nH]1)c1cccc(F)c1	Pf growth 96h 1.5µM (no result: Shiga toxin inh, CHX counter)
CC(=O)N(CC(=O)Nc1sc(C)c(C)c1C(N)=O)Cc1ccccc1	none
Cc1ccc(OCC(=O)N(c2ccccn2)C2CCCCC2)c(C)c1	Pf growth 48h inconclusive, Pf growth 96h 7.4µM
COc1ccc(CCC(=O)Nc2cccc(S(=O)(=O)N3CCCCCC3)c2)cc1OC	Pf growth 48h 10µM, Pf growth 96h inconclusive (no result: Shiga toxin inh, CHX counter)
Cc1ccc(-c2nn(-c3ccccc3)cc2C(=O)NCC2CCCO2)cc1 (stereo not given)	Pf growth 48h inconclusive (no result: Shiga toxin inh, CHX counter)
CCc1ccccc1NC(=S)N(Cc1ccc(OC)cc1)CC1CCC(C(=O)O)CC1 (stereo not given)	none
Cc1nnc(SCC(=O)NC(C)(C)C)n1CCc1ccccc1	Pf growth 96h inconclusive, CHX counter 11
Cc1oc2cc3oc(=O)c(CCC(=O)N4C[C@H]5C[C@@H](C4)c4cccc(=O)n4C5)c(C)c3cc2c1C	Pf growth 48h inconclusive, Pf growth 96h 2.9µM
CN(C)c1ccc(N=Nc2ccccc2C(=O)OCC(=O)NCC2CCCCC2)cc1	Pf growth 48h inconclusive, Shiga toxin inh 72, CHX counter 69, AMA1-RON2 inh 11µM
CNC(=S)NNC(=O)c1ccc2c(c1)OCO2	Shiga toxin inh 52
Cc1cccc(NC2=CC(=O)CC(C)(C)C2)c1C	none
COC(=O)c1cc(NC(=O)C2(S(=O)(=O)c3ccc(C)cc3)CC2)cc(C(=O)OC)c1	Pf growth 96h inconclusive
